# Assay outcomes (PubChem BioAssay)
# Vaccinia mCherry = vaccinia inhibition (mCherry reporter) | Vaccinia virus mCherry reporter infection, fluorescence | Potency, µM (highest dose often 36.5 µM), for the others: top-dose activity change, negative = inhibition, most hits filed as inhibitors | actives 0.63% (n = 310,000) | AID 720579; calls by dose curve; tested in A549 cells; note: nearly all actives have a fitted effect of over 35% in size
# Pf growth 96h = P. falciparum growth inhibition at 96 hours; P. falciparum luciferase reporter growth, 96 h; Potency, µM (titrated, usually from 28.7 µM), for the others: top-dose activity change, negative = inhibition, usual class: inhibitors; actives 6.9% (n = 320,000)
#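 Readout is luminescence from an integrated firefly luciferase in P. falciparum. Red cells, 2% hematocrit and 0.05% parasitemia final, were cultured with compound through two parasite generations (96 hours) at 37 C, 5% CO2.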
# Pf growth 48h = inhibits P. falciparum growth in the first generation, 48 h. P. falciparum luciferase growth in erythrocytes, 48 h. Potency, µM (series often up to 28.7 µM), for inactives: top-dose activity change, negative = inhibition, hits mostly inhibitors. actives 5.9% (n = 310,000). AID 504832
#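 Growth was read as firefly luciferase luminescence after a 48 h, 37 C, 5% CO2 exposure of compounds to reporter-bearing P. falciparum cultures (0.1% parasitemia, 2% hematocrit final) in Albumax-supplemented RPMI 1640.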
# VACV Venus inh = vaccinia inhibition (Venus reporter); Vaccinia virus Venus reporter expression, fluorescence; Potency, µM (highest dose often 36.5 µM), inactives show top-dose activity change, negative = inhibition, hits mostly inhibitors; actives 0.46% (n = 330,000); AID 720580; calls by dose curve; tested in A549 cells; note: nearly all actives have a fitted effect of over 30% in size
# AMA1-RON2 inh = AMA1-RON2 (P. falciparum) interaction inhibition; AlphaScreen AMA1-biotinylated RON2 peptide binding; Potency, µM (doses to about 58.2 µM), for inactives: at the top dose activity change, negative = inhibition, actives largely listed as inhibitors; AID 720542; actives 0.2% (n = 360,000);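 note: 0% = vehicle wells and -100% = peptide control; nearly all actives have a fitted effect of over 45% in size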
#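 AMA1 (3D7) with his tag at 25 nM final met compounds first, then biotinylated RON2 peptide at 25 nM; detection used donor plus acceptor beads, 10 µg/mL apiece, read by AlphaScreen after 30 min at room temperature.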
# Active calls of the source: *; i = inactive; ? = inconclusive; . = not tested or not shown; ! = not active in a repeat; [ ] = dose if it differs, or a comment. Rows were chosen to be rich in hits. Some 8.7% of all compounds tested hit in one or more screens of this group. Unless noted, calls come from the whole dose curve; as a rule, active = well fitted curve in the direction sought with a large enough effect; inconclusive = small, poorly fitted or top-dose-only effect, or another doubt; inactive = no such curve, though single readings can be large; an effect the other way counts as inactive or inconclusive. Unless noted, % is set by controls: 0 for no effect and ±100 for the full control effect; potency is the fitted concentration of half-maximal effect.
SMILES,Vaccinia mCherry,Pf growth 96h,Pf growth 48h,VACV Venus inh,AMA1-RON2 inh
CC(NC(=O)CSc1nc2sc3c(c2c(=O)n1-c1ccccc1)CCCC3)c1ccccc1 (centres undefined),i,-25%,12µM*,-10%,-4%
Cn1nnnc1Sc1ncnc2scc(-c3ccccc3)c12,?,-3%,12µM*,?,3%
Cc1oc2ccc(O)c(CN(C)Cc3ccccc3)c2c1C(=O)Nc1ccccc1,-5%,.,.,-22%,.
COC(=O)N[C@H](c1ccccc1)[C@@]1(C)C[C@@H]1[C@@H](C)C(=O)Nc1ccc2ccccc2c1,-12%,.,.,-19%,9%
CC(C)(C)C(=O)Nc1ccc(-c2cn3ccsc3n2)cc1,-14%,30%,44%,-14%,-16%
COCCNC(=O)c1ccccc1NC(=O)C1COc2ccccc2O1 (centres undefined),.,?,-3%,.,1%
Cc1ccc(OCCN2CCN(C(=O)CCC(=O)Nc3nnc(CC(C)C)s3)CC2)cc1,-19%,0.33µM*,12µM*,-10%,-7%
CCCC(=O)NC(c1ccc(C(C)C)cc1)c1ccc2cccnc2c1O (centres undefined),?,15µM*,1.5µM*,-29%,95%
O=C(CSCC(=O)Nc1ccccc1)N/N=C/c1c(O)ccc2ccccc12,.,1.9µM*,2.6µM*,.,28%
COC(=O)c1ccc2c(=O)n(CCCCCC(=O)NCCc3ccccc3)c(=O)[nH]c2c1,i,.,.,-10%,.
COc1ccc(C(C)C)cc1S(=O)(=O)N1CC(C)OC(C)C1 (centres undefined),-6%,70%,0%,-15%,-7%
C=CC(C1=CC(=O)C(OC)=CC1=O)c1ccccc1 (centres undefined),i,.,.,-14%,.
CCN(CC)C(=O)Nc1ccc(OC[C@H](O)CNC(C)(C)C)c(C(C)=O)c1,.,-30%,-18%,.,.
CCOc1ccc(Oc2ccc(C(F)(F)F)cc2NC(=O)C2=COCCO2)cc1,.,?,15µM*,.,10%
CCCCCCCCCCCCCCCC[n+]1ccccc1,13µM*!,1.5µM*,3.8µM*,14µM*!,11%
Cc1ccc(C2SCC(=O)N2Cc2ccccc2)cc1 (centres undefined),.,13µM*,-3%,.,0%
Cc1cc(/C=C2\C=Cc3ccccc32)cc(C)c1[N+](=O)[O-],-11%,.,.,-10%,.
Cc1oc(C)c2c(=O)ccc3c(c12)OC(N)=C(C#N)C3c1ccccc1 (centres undefined),.,75%,?,24%,-16%
CCOC(=O)N1CCN(CC(O)c2ccc3c(c2)CCN3)CC1 (centres undefined),.,?,43%,.,-13%
COc1cccc(N(C(=O)Cn2nnc3ccccc32)C(C(=O)NCc2ccco2)c2cccnc2)c1 (centres undefined),.,.,8.3µM*,-13%,-1%
Cc1ccc(NC(=O)C2CCCN2C(=O)OCc2ccccc2)c(O)c1 (centres undefined),.,5.2µM*,?,.,-2%
Cn1nnnc1SCCNCc1ccccc1OCc1ccc(Cl)cc1,-23%,12µM*,?,-21%,?
CS(=O)(=O)c1ccc2nc(NC(=O)CCC(=O)c3cccs3)sc2c1,-23%,12µM*,?,-17%,-16%
CCOC(=O)CNC(c1ccccc1)c1cc(Br)ccc1NC(=O)c1cccc(Cl)c1 (centres undefined),-2%,.,.,10%,.
COc1cc(C(=O)N(Cc2ccc(F)cc2)C2CCS(=O)(=O)C2)cc(OC)c1OC (centres undefined),.,8.3µM*,?,.,-2%
SMILES,Vaccinia mCherry,Pf growth 96h,Pf growth 48h,VACV Venus inh,AMA1-RON2 inh
Cc1cc(NCc2ccccc2Cl)n2cnnc2n1,-4%,.,.,?,.
OCCCCNCc1ccc(OCc2ccc(Cl)cc2)cc1,-19%,15µM*,?,-21%,-7%
CS(=O)(=O)N(CC(=O)NCCSCc1c(F)cccc1Cl)c1ccc2c(c1)OCO2,.,-1%,12µM*,-25%,2%
COCCN(Cc1cn(C)nc1-c1ccc(Oc2ccccc2)cc1)C(C)C,.,?,-1%,.,0%
O=C(NNC(=O)c1csc(-c2cccnc2)n1)c1ccccc1,-20%,10µM*,?,-16%,113%
C=CCOC(=O)C(C#N)c1nc2ccccc2nc1N1CCN(c2ccccc2OCC)CC1 (centres undefined),-11%,9.3µM*,9.3µM*,-9%,-23%
O=C1C(=Cc2cn(-c3ccccc3)nc2-c2ccc(OCc3ccccc3)cc2)SC(=S)N1CCS(=O)(=O)O,-3%,.,.,4%,-9%
CCN(CC)CCOC(=O)c1ccc(N/C=C(/C#N)c2nc(-c3ccc(OC)c(OC)c3)cs2)cc1,i,?,?,0%,28µM*
CCc1nn2c(=O)cc(COC(=O)CNC(=O)c3ccccc3)nc2s1,-3%,.,.,-5%,.
Cn1c(CNC(=O)CSc2n[nH]c(-c3ccccc3Cl)n2)nc2ccccc21,-13%,.,.,-1%,.
Cc1ccc(C(=O)Nc2ccccc2N2CCOCC2)cc1S(=O)(=O)N1CCOCC1,.,?,13µM*,.,-2%
Cc1ccccc1C(=O)NC1CCCCCCC1,.,153%,162%,.,0%
CC(=O)N1CCN(C(=O)CCc2cc(C(C)(C)C)c(O)c(C(C)(C)C)c2)CC1,-12%,13µM*,?,-12%,-5%
CC/C(=N/Nc1cccc(Cl)c1)c1cnnc(SC)n1,7%,?,?,-5%,-7%
O=C(CSc1nc(NS(=O)(=O)c2ccccc2)cc(=O)[nH]1)Nc1ccc(F)cc1,.,1.9µM*,-20%,.,-17%
COc1ccc(/C=C/c2ccc3ccccc3n2)cc1OC,20%,.,.,-20%,.
CC(=O)c1cc(-c2ccccc2)n(CCC(=O)NC2CCCCC2)c1C,0%,10µM*,3%,-2%,2%
CN(C)C(=O)c1ccc(Nc2nc(-c3cccs3)nc3ccccc23)cc1,?,10µM*,10µM*,-18%,-6%
COc1ccc(C(=O)CSc2nc3cc(C(=O)NC4CCCC4)ccc3c(=O)n2CC2CCCO2)cc1 (centres undefined),-30%,.,.,-28%,.
CN1C2CCC1/C(=C/c1cccn1C)C(=O)/C2=C\c1cccn1C,-15%,-2%,-17%,99%,?
Cc1onc(-c2ccccc2)c1C(=O)NC(=S)NNC(=O)c1ccncc1,-13%,10µM*,?,-16%,55%
